Bioassay records from PubChem BioAssay.
In the library only some 1.8% were active in any assay of this set; here they are far more common.
Mito fusion yeast = inhibitors of mitochondrial division or activators of mitochondrial fusion. S. cerevisiae fusion-defective mutant growth rescue, CellTiterGlo 48 h. 0.23% of 320,000 active. Potency, µM (titrated, usually from 46.1 µM), for inactives: at the highest dose growth rescue (activation), hits mostly activators. AID 485298; also: potency is read from the fitted curve at half-maximal effect; % of control where 0% means no effect; nearly all actives have a fitted effect of over 45% in size
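Read-out: ATP-based luminescence (CellTiterGlo, 10 min ambient) reporting growth of fusion-defective ts yeast after 48 hours at 37C on glycerol/ethanol YPEG medium in the presence of compound.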
ClpP mod = qHTS Assay for Activators of ClpP. ATP-dependent Clp protease proteolytic subunit (Bacillus subtilis (strain 168)), P80244. AID 651965, 2013. purified B. subtilis ClpP, FRET peptide cleavage, 20 min. Potency, µM (highest dose often 57.5 µM), for inactives: top-dose activity change, negative = active. 1.9% of 340,000 active; active = well fitted falling curve with a large enough effect; inconclusive = small, poorly fitted or top-dose-only effect; inactive = no such curve, though single readings can be large or run the other way; also: potency is read from the fitted curve at half-maximal effect; the source files actives as falling curves though it sought activators and does not explain the sign; nearly all actives have a fitted effect of over 65% in size
Target sequence (P80244 whole entry, looked up): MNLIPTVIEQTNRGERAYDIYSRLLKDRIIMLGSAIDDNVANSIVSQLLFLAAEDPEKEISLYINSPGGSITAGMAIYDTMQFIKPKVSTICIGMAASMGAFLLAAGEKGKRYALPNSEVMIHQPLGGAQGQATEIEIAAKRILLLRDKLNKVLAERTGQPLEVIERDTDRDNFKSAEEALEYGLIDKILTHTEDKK
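ClpP 10 microg/mL final, pH 8 Tris/KCl buffer with BSA, glycerol, Tween-20; compound pinned in; FRET-FV substrate; RT 20 min; Ex320/Em430; ΔFRET vs ADEP 5.8 microM, DMSO, no enzyme.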
AT treatment = potential ataxia-telangiectasia treatment; F2112 A-T fibroblasts, KAP-1 phosphorylation AlphaLISA; neocarzinostatin DNA damage 30 min before lysis; Potency, µM (top dose mostly 57.5 µM), for the others: at the highest dose activation, actives largely listed as activators; 0.19% of 320,000 active; also: potency is read from the fitted curve at half-maximal effect; % of control where 0% means no effect; nearly all actives have a fitted effect of over 45% in size
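ATM-like activity read as KAP-1 phosphorylation via AlphaLISA donor/acceptor antibody pairs after lysis and 6 hr at 25C. Cells were ATM-null patient fibroblasts (F2112, hTERT), dosed 60 min, then exposed to the DSB inducer NCS for 30 min.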
GRP78 ERSR act = induces the endoplasmic reticulum stress response in human glioma cells; U87-MG GRP78 promoter luciferase reporter, 16 h; 0.02% of 420,000 active; Potency, µM, for inactives: at the highest dose activation, most hits filed as activators; also: potency is read from the fitted curve at half-maximal effect; series mostly up to about 76 µM; % of control where 0% means no effect; nearly all actives have a fitted effect of over 35% in size
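Stably transfected U87-MG glioma cells carrying a GRP78-based luciferase sensor; 16 h compound incubation. Luminescence end-point read 10 min after Bright-Glo addition at room temperature.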
MBNL1 CUG block = blocks human MBNL1 binding to CUG repeat RNA. AID 2675. Potency, µM (doses to about 57.5 µM), for the others: at the highest dose activity change, negative = inhibition, actives largely listed as inhibitors. TR-FRET MBNL1-His/biotin-(CUG)12 binding, 665/545 ratio. 0.036% of 280,000 active. Q9NR56; active = well fitted inhibition curve with a large enough effect in the signal ratio, with a control signal flat, not every such curve was filed as active; inconclusive = small, poorly fitted or top-dose-only effect, or effect the other way, or a change in a side signal; inactive = no such curve, though single readings can be large or run the other way; the % refers to the signal ratio; also: potency is read from the fitted curve at half-maximal effect; % is scaled to controls: 0 for no effect and ±100 for the full control effect
Target sequence (Q9NR56 whole entry, looked up): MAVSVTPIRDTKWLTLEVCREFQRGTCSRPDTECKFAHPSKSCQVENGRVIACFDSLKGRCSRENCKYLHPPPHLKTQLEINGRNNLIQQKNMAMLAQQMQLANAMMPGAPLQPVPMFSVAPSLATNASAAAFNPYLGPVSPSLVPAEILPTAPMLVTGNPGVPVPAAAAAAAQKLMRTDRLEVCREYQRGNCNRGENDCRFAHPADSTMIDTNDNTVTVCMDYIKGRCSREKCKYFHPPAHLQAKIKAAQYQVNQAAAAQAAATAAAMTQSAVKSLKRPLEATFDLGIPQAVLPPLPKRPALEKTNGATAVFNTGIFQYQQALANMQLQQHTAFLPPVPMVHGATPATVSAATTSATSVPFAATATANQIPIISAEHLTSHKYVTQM
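MBNL1-His + Biotin-(CUG)12, cpd titration 92 nM–58 uM; Tb anti-His Ab 0.055 ng/ul, SA-XL665 5 nM (final); 60 min RT; ratiometric 665/545 nm, Ex 340 nm; normalized to buffer and full-complex controls.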
TCR act = T cell receptor activation; primary human leukocytes, anti-CD3, IL-2 HTRF, 48 h; Potency, µM (titrated, usually from 9.22 µM), inactives show at the top dose activation of IL-2 secretion, most hits filed as activators; 330,000 tested, under 10 active; AID 504894; also: % of control where 0% means no effect
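Primary human leukocytes receive a-CD3 beads and test compound and are incubated 48 hr. Secreted IL-2 is then assayed by HTRF, measuring 665nm acceptor emission after 320nm excitation of the europium donor.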
* marks the source's active call; other numbers are inactive results; u = inconclusive; x = no result given; ! = not active in a repeat; [ ] = another dose, or the depositor's remark. Unless noted, calls follow the shape of the dose curve; as a rule, active = well fitted curve in the direction sought with a large enough effect; inconclusive = small, poorly fitted or top-dose-only effect, or another doubt; inactive = no such curve, though single readings can be large; an effect the other way counts as inactive or inconclusive.

SMILES	Mito fusion yeast	ClpP mod	AT treatment	GRP78 ERSR act	MBNL1 CUG block	TCR act
Cc1ccc2nc(N3CCN(c4cccc(C)c4C)CC3)c3nncn3c2c1	x	-4%	x	-2%	x	x
Clc1cccc(N2CCN(c3c4c(nc5nncn35)CCC4)CC2)c1	x	-1%	x	x	x	x
O=C(NCCc1ccccn1)c1cnn(-c2ncc3c(n2)-c2ccccc2CC3)c1C1CC1	x	x	x	-1%	x	x
CN(C)CCNC(=O)c1cc2ccccc2oc1=O	1%	28µM*	-4%	-1%	u	-6%
O=C(O)CN(c1ccccn1)S(=O)(=O)c1ccccc1	-1%	28µM*	-8%	-5%	-1%	6%
CCOC(=O)Cn1c(C)c(Br)c(COC)c(C#N)c1=O	1%	x	3%	1%	-3%	-1%
CCOC(=O)c1c(-c2ccccc2)nc2ccccn12	-10%	-10%	6%	-3%	4%	1%
O=c1cc(-c2ccccc2F)[nH]c2cc3c(cc12)OCO3	-12%	x	x	-3%	x	x
CCOC(=O)c1ccccc1NC(=O)c1cc2sccc2n1C	4%	28µM*	13%	-3%	25%	3%
CCCOc1ccc2nc(C)c(CCC)c(SC(=N)N)c2c1	-2%	-4%	1%	-1%	x	-4%
CC(C)Sc1nc2sc3c(c2c2nnc(SCC(=O)NCc4ccco4)n12)CCCC3	10%	32µM*	11%	1%	-3%	4%
Cc1ccc(CN2CCOc3ccc(CN4CCC(O)(c5cccnc5)CC4)cc3C2)cc1	x	x	x	-4%	x	x
C=CCN1CCc2c(cc(O)c(O)c2Br)[C@@H](c2ccccc2)C1	16µM*	0%	x	-3%	x	3%
CC1CCCC(NC(=O)COC(=O)CCC(=O)c2cccs2)C1C (configuration not stated)	x	0%	-2%	-5%	x	-3%
CC(C)C[C@H](NC(=O)[C@H](CC(C)C)NC(=O)[C@H](CCC(N)=O)NC(=O)[C@H](CO)NC(=O)[C@@H]1CCCN1C(=O)[C@H](CO)NC(=O)[C@H](CO)NC(=O)[C@@H](NC(=O)[C@H](Cc1cnc[nH]1)NC(=O)[C@H](CCC(=O)O)NC(=O)[C@H](Cc1ccc(O)cc1)NC(=O)[C@H](CCCCN)NC(=O)[C@H](CCC(N)=O)NC(=O)[C@H](Cc1ccc(O)cc1)NC(=O)[C@H](CC(=O)O)NC(=O)[C@@H](NC(=O)[C@@H]1CCCN1C(=O)[C@H](CC(=O)O)NC(=O)[C@H](CC(N)=O)NC(=O)[C@H](CC(=O)O)NC(=O)CNC(=O)[C@H](CC(=O)O)NC(=O)[C@@H]1CCCN1C(=O)[C@H](CCC(N)=O)NC(=O)[C@H](Cc1ccc(O)cc1)NC(=O)[C@H](C)NC(=O)[C@H](Cc1c[nH]c2ccccc12)NC(=O)[C@H](Cc1ccccc1)NC(=O)[C@@H](NC(=O)[C@@H](N)CO)[C@@H](C)O)[C@@H](C)O)[C@@H](C)O)C(=O)N[C@@H](C)C(=O)N1CCC[C@H]1C(=O)NCC(=O)N[C@@H](CC(=O)O)C(=O)N[C@@H](Cc1ccc(O)cc1)C(=O)O	x	x	x	-5%	x	x
CC(=O)Oc1ccc(NC(=O)C2CCCCC2)c(C(=O)O)c1	-3%	28µM*	-3%	0%	-5%	1%
CCOc1ccc(NC(=S)N2CCc3cc(OC)c(OC)cc3C2COc2ccc3c(C)cc(=O)oc3c2)cc1 (configuration not stated)	2%	8.9µM*	-7%	2%	56%	1%[46.1 µM]
CSCC[C@H](NC(=O)[C@H](Cc1c[nH]c2ccccc12)NC(=O)CCNC(=O)OC(C)(C)C)C(=O)N[C@@H](CC(=O)O)C(=O)N[C@@H](Cc1ccccc1)C(N)=O	x	x	x	-4%	x	x
O=C(NCc1ccco1)c1ccccc1NS(=O)(=O)c1ccc2c(c1)OCCO2	6%	32µM*	x	6%	9%	2%
Cc1ccc2nc(SCC(=O)NCC3Cc4cc(-c5ncccc5C)ccc4O3)[nH]c2c1 (configuration not stated)	x	x	x	0%	x	x
O=C(CN1C(=O)c2cccc3cccc(c23)C1=O)N1CCN(Cc2ccc3c(c2)OCO3)CC1	0%	25µM*	-7%	-1%	u	x
Cc1ccc(C(=O)Nc2cnn(-c3ccc(C(=O)NCc4nc(-c5ccccc5)n[nH]4)cc3)c2)c(C)c1	x	x	x	-3%	x	x
Cc1ccc2c(ccc[n+]2CC(=O)c2ccccc2)c1	0%	18µM*	0%	-3%	x	-6%
N#Cc1c(NCCN)nc(-c2ccco2)c2c1CCCC2	-6%	8.9µM*	-4%	-7%	1%	3%
COc1ccc2oc(=O)c(-c3csc(Nc4ccc(O)cc4)n3)cc2c1	16µM*	-1%	-8%	-3%	u	-2%[46.1 µM]
SMILES	Mito fusion yeast	ClpP mod	AT treatment	GRP78 ERSR act	MBNL1 CUG block	TCR act
COc1ccc(CN(Cc2ccccc2)C(C)=O)cc1COc1ccc(NC(C)=O)cc1	x	0%	x	x	x	x
Cc1ccc(S(=O)(=O)c2c(N)n(CC3CCOC3)c3nc4ccccc4nc23)cc1 (configuration not stated)	8%	13µM*	4%	-1%	13%	-1%
CCCCn1c(N)c(N(CCOC)C(=O)c2ccc(Cl)c(S(=O)(=O)N3CCCCC3)c2)c(=O)[nH]c1=O	3%	32µM*	3%	-1%	x	6%
CCCCCC(=O)NNC(=O)c1ccc(F)cc1	-4%	2.8µM*	5%	-2%	x	1%[46.1 µM]
NC(N)=NCCC[C@H](NC(=O)[C@H](Cc1ccccc1)NC(=O)[C@@H]1CCCN1C(=O)[C@H](CO)NC(=O)[C@H](Cc1ccccc1)NC(=O)CNC(=O)[C@@H]1CCCN1C(=O)[C@@H]1CCCN1C(=O)[C@@H](N)CCCN=C(N)N)C(=O)O	x	x	x	-2%	x	x
CCOC(=O)c1c(NC(=O)CSc2ncnc3ccccc23)sc(C)c1C	2%	1%	-4%	-4%	x	4%[46.1 µM]
CC1=NN(c2ccccc2)C(=O)/C1=C\C=C\c1ccccc1	-6%	x	22%	-9%	x	4%
Cc1c(C(=O)Nc2ccc3oc(-c4cccnc4)nc3c2)oc2ccccc12	2%	8.9µM*	29%	-2%	45%	-1%
CCN1CCN(CCC(=O)Nc2cc(OC)cc(OC)c2)CC1	0%	28µM*	-6%	-6%	-1%	5%
Cc1ccc2c(C(=O)CNc3nc(C)c(C)s3)c(C)[nH]c2c1	x	-9%	x	5%	x	x
Cc1ccc(-c2cc(C)nc3nc(N)nn23)cc1	-4%	14µM*	7%	2%	-1%	2%
Cc1nn(CCC#N)c2nc(-c3ccccc3)cc(C(F)(F)F)c12	3%	32µM*	12%	-7%	-12%	5%
NC(=O)c1ccccc1NS(=O)(=O)c1ccccc1	2%	28µM*	-4%	-2%	-4%	6%
N#Cc1c(N)n(-c2ccc(N)cc2)c2nc3ccccc3nc12	-3%	x	-3%	-7%	x	-1%
